Test results from PubChem BioAssay (NCATS).
Inconclusive results are not listed. Calls of active or inactive are those of the source. Unless noted, calls follow the shape of the dose curve; as a rule, active = well fitted curve in either direction with a large enough effect (not every such curve was filed as active); inconclusive = small, poorly fitted or top-dose-only effect, or another doubt; inactive = flat fitted curve, though single readings scatter.

Legend:
[1] = AP1 Signaling Pathway (AID 357);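 also: ME-180 reporter cells stimulated with EGF at its EC50 level; % is scaled to controls: 0 for no effect and ±100 for the full control effect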
Method in brief: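 AP-1-bla ME-180 cells, Opti-MEM + 0.5% dialyzed FBS, plated overnight 37 °C. Cpd titration + EC50 EGF, 5 h 37 °C. CCF4 2.5 h RT; ex 405, em 460/530 ratio → %activity, AC50.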

[2] = target: Cytochrome P450 1A2 (Homo sapiens) (UniProt P05177); assay: p450-cyp1a2 (AID 410; calls by dose curve; also: potency is read from the fitted curve at half-maximal effect;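 as to activity change, negative = inhibition: -100% = full effect of reference inhibitor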)
Sequence of Cytochrome P450 1A2 (Homo sapiens) (P05177 whole entry, looked up): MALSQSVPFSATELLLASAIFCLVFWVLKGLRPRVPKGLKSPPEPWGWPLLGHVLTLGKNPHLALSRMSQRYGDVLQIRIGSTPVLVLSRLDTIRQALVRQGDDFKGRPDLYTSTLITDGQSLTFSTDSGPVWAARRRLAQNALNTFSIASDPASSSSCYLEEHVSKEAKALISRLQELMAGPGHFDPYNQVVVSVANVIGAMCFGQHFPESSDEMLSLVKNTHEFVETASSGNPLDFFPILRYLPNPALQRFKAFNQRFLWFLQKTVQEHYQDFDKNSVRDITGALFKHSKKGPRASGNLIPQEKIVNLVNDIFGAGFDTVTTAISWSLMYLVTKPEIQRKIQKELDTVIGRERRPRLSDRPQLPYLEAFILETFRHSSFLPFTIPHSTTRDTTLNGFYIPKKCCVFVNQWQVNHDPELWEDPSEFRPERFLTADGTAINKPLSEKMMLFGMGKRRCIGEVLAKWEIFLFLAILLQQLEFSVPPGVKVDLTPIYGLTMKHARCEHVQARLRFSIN
Method in brief: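 20nM CYP1A2 with 100uM Luciferin-ME (at Km) in 100mM KPO4; compound preincubated 10 min, NADPH regeneration added, 60 min at room temperature. Luciferin quantified by luminescence after detection reagent; normalized to 57 uM furafylline.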

[3] = NFAT Signaling Pathway (AID 444); conditions: Jurkat NFAT-bla M1, carbachol, beta-lactamase ratio, 5 h; at 17.2 µM (top of the series);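 also: carbachol stimulus at about its EC50 of 1 µM final; % is scaled to controls: 0 for no effect and ±100 for the full control effect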
Method in brief: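 Jurkat cells with NFAT-driven β-lactamase reporter and co-expressed M1 receptor, stimulated with carbachol (final 1 uM, ~EC50), compound titration, 5 h at 37 °C. CCF4 loaded 1 h at RT; 460/530 nm ratio gave %activity and AC50.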

[4] = Stat Signaling Pathway (AID 446);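 also: ME-180 cervical cancer cells given 40 pM IL-6 alongside compound; SIE-controlled beta-lactamase reporter measured as 460/530 nm FRET emission ratio; % is scaled to controls: 0 for no effect and ±100 for the full control effect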
Method in brief: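 IL-6/STAT signaling read in ME-180 cells via an SIE beta-lactamase reporter. Stimulus was 40 pM IL-6 (its AC50) for 5 hrs, so both activation and inhibition register.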

[5] = target: Mitogen-activated protein kinase 10 (Mus musculus) (UniProt Q61831); assay: JNK3 AlphaScreen Assay (AID 530);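 also: kinase came from lysate of stimulated human HepG2 cells; signal reports phosphorylation of biotinylated GST-cJun 1-79 at Ser73 with 10 µM ATP; % is scaled to controls: 0 for no effect and ±100 for the full control effect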
Method in brief: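 Pre-activated (IL-1β/TNFα) JNK3 in HepG2 lysates phosphorylates biotin-GST-cJun(1-79), 10 uM ATP; anti-phospho-cJun(Ser73) AlphaScreen read at room temperature, pH 7.6 Tris buffer. Compounds pre-incubated 15 min as titrations.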

[6] = target: 3',5'-cyclic-AMP phosphodiesterase 4B (Homo sapiens) (UniProt Q07343); assay: qHTS Assay for Inhibitors of PDE-IV (AID 607; active = well fitted activation curve with a large enough effect in the main read-out, with a control signal flat, not every such curve was filed as active; also: % of control where 0% means no effect)
Sequence of 3',5'-cyclic-AMP phosphodiesterase 4B (Homo sapiens) (Q07343 whole entry, looked up): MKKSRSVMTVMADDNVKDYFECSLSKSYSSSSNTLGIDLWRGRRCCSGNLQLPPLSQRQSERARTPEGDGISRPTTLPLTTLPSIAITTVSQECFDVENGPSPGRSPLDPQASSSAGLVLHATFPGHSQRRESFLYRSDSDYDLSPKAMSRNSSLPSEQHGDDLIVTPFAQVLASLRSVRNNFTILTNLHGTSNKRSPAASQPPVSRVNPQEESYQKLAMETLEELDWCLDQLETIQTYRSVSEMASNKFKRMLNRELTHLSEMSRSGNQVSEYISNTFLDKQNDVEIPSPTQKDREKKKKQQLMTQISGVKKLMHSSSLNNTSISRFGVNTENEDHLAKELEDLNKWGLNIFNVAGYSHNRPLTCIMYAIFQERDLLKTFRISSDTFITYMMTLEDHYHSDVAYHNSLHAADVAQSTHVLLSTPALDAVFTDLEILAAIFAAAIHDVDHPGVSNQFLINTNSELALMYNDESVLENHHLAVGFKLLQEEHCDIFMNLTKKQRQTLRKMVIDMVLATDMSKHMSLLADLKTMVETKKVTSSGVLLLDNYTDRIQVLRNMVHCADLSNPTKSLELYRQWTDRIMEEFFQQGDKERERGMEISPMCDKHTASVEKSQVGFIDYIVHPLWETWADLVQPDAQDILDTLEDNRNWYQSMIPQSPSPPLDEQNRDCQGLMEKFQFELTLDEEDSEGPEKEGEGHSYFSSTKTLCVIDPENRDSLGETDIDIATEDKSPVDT
Method in brief: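 Live HEK293 cells with a modified cyclic nucleotide-gated (CNG) channel report intracellular cAMP via membrane-potential dye fluorescence (ex 535/em 590 nm). Endogenous PDE-IV was targeted. Compounds were tested at up to 22.9 uM final; RO 20-1724 100 uM served as control.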

[7] = qHTS Assay for Lipid Storage Modulators (AID 1519; calls by dose curve); conditions: Drosophila S3 cells, BODIPY lipid droplet/cell ratio, laser cytometry, cells loaded with oleic acid; for activity change, negative = inhibition: at 25.7 µM (top of the series)
Method in brief: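 Cells seeded at 5,000 per well were treated with compounds over a concentration series and loaded with oleic acid (400 uM, as added). Lipid droplet fluorescence (488 nm excitation, 500-530 nm channel) was read by laser-scanning cytometry and normalized to 20 uM Triacsin C.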

[8] = target: ATP-dependent 6-phosphofructokinase (Trypanosoma brucei brucei) (UniProt O15648); assay: qHTS Assay to Find Inhibitors of T. brucei phosphofructokinase: hit validation (AID 492961; active = well fitted curve in the direction sought with a large enough effect; an effect the other way counts as inactive or inconclusive; also: % is scaled to controls: 0 for no effect and ±100 for the full control effect)
Sequence of ATP-dependent 6-phosphofructokinase (Trypanosoma brucei brucei) (O15648 whole entry, looked up): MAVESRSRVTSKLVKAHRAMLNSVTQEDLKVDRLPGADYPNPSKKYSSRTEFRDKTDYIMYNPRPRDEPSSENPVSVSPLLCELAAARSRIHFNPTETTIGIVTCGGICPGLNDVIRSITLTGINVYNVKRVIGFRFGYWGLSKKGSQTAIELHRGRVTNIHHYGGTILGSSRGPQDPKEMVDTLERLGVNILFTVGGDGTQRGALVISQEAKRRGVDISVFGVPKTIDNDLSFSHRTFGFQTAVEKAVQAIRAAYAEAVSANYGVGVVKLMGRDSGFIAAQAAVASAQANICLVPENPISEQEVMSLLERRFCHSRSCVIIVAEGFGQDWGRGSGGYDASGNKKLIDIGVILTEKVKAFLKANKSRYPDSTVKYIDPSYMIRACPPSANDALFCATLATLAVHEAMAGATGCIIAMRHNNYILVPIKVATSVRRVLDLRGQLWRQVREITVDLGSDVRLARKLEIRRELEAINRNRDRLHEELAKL
Method in brief: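 Luminescence from ADP-Glo reports ADP generated as T. brucei PFK (1.25 nM) phosphorylates 0.5 mM fructose-6-phosphate using 0.1 mM ATP. Reactions ran 45 min at room temperature, pH 8.0.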

[9] = target: Ubiquitin carboxyl-terminal hydrolase 1 (Homo sapiens) (UniProt O94782); assay: Inhibitors of USP1/UAF1: Pilot qHTS (AID 504865; active = well fitted curve in the direction sought with a large enough effect; an effect the other way counts as inactive or inconclusive; also: nearly all actives have a fitted effect of over 35% in size; also: potency is read from the fitted curve at half-maximal effect)
Sequence of Ubiquitin carboxyl-terminal hydrolase 1 (Homo sapiens) (O94782 whole entry, looked up): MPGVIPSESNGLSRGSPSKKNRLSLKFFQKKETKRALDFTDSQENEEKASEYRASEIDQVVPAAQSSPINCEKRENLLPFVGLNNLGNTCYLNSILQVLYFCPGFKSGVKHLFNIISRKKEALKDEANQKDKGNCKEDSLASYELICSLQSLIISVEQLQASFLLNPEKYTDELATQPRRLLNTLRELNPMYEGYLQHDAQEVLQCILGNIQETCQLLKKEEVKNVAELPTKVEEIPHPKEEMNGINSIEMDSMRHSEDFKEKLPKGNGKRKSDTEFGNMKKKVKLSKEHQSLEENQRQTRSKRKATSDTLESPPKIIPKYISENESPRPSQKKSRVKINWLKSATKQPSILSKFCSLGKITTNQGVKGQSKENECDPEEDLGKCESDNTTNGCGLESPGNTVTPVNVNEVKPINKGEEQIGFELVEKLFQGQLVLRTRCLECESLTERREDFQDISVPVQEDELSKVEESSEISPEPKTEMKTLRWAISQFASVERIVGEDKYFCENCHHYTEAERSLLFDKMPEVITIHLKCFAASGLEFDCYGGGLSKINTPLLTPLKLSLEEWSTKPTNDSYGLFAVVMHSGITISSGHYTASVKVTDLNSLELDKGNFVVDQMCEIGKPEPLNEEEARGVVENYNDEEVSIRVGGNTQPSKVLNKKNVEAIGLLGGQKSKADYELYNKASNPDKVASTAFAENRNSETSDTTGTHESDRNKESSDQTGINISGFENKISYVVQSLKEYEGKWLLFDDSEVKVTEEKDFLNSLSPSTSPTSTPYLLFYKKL
Method in brief: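 Deubiquitinase activity followed as kinetic rhodamine fluorescence release from 150 nM Ub-Rho. 1 nM USP1/UAF1 with compound, after 15 min room-temperature preincubation, in HEPES pH 7.8 buffer containing TCEP, EDTA, BSA and Tween-20.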

[10] = target: Luciferin 4-monooxygenase (Photinus pyralis) (UniProt P08659); assay: Biochemical firefly luciferase enzyme assay for NPC (AID 624030; active = well fitted curve in the direction sought with a large enough effect; an effect the other way counts as inactive or inconclusive;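 also: purified P. pyralis luciferase at 10 nM with luciferin and ATP substrate; 0% = DMSO and -100% = full luciferase inhibition by PTC124 control; nearly all actives have a fitted effect of over 70% in size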)
Sequence of Luciferin 4-monooxygenase (Photinus pyralis) (P08659 whole entry, looked up): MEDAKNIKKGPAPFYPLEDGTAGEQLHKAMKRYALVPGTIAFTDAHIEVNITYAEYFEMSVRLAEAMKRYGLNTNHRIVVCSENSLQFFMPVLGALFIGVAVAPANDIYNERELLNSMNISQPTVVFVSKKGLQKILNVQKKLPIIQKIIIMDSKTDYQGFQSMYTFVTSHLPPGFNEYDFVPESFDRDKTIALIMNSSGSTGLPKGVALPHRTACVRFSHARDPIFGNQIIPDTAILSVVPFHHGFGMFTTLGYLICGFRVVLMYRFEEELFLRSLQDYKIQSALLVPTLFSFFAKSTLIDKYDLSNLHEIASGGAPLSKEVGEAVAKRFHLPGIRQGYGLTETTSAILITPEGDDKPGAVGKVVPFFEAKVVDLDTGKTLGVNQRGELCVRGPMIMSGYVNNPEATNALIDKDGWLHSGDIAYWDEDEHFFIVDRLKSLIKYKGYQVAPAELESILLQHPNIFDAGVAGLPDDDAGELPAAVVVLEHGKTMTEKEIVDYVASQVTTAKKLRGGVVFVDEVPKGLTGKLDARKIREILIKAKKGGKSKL
Method in brief: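 Purified P. pyralis luciferase at 10 nM in 50 mM Tris Acetate (final), luminescence read within 5 minutes of enzyme addition to compounds. Activity normalised to PTC124 versus DMSO; concentration-response curves classed by r2, magnitude and activity.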

[11] = qHTS profiling for inhibitors of Plasmodium falciparum proliferation (AID 504749; active = well fitted curve in the direction sought with a large enough effect; an effect the other way counts as inactive or inconclusive;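 also: 0% = DMSO vehicle and full inhibition = artemisinin control; nearly all actives have a fitted effect of over 60% in size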); conditions: P. falciparum in erythrocytes, SYBR Green DNA, 72 h, at 12.8 µM (top of the series)
Method in brief: (§1)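 P. falciparum-infected erythrocytes (0.3% parasitemia, 2.5% hematocrit) incubated with compound 72 h at 37 C, 5% CO2. Parasite DNA detected by SYBR Green after lysis, overnight at room temperature; normalised to 0.29 uM artemisinin and DMSO.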

AS120 = assay: as above; conditions: P. falciparum in erythrocytes, SYBR Green DNA, 72 h; series mostly up to 28.7 µM
Method in brief: as §1

ATS189 = assay: as above; conditions: P. falciparum in erythrocytes, SYBR Green DNA, 72 h; series mostly up to 28.7 µM
Method in brief: as §1

DFO2036 = assay: as above; conditions: P. falciparum in erythrocytes, SYBR Green DNA, 72 h; series mostly up to 28.7 µM
Method in brief: as §1

[12] = target: Glucocorticoid receptor (Homo sapiens) (UniProt P04150); assay: GR-GFP Redistribution (AID 450;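 active = compounds whose dose series gives a full or clear partial fitted curve of increased nuclear translocation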; also: potency is read from the fitted curve at half-maximal effect); conditions: U2OS GR-GFP nuclear translocation, laser cytometry, 2 h
Sequence of Glucocorticoid receptor (Homo sapiens) (P04150 whole entry, looked up, the tested form may be a part): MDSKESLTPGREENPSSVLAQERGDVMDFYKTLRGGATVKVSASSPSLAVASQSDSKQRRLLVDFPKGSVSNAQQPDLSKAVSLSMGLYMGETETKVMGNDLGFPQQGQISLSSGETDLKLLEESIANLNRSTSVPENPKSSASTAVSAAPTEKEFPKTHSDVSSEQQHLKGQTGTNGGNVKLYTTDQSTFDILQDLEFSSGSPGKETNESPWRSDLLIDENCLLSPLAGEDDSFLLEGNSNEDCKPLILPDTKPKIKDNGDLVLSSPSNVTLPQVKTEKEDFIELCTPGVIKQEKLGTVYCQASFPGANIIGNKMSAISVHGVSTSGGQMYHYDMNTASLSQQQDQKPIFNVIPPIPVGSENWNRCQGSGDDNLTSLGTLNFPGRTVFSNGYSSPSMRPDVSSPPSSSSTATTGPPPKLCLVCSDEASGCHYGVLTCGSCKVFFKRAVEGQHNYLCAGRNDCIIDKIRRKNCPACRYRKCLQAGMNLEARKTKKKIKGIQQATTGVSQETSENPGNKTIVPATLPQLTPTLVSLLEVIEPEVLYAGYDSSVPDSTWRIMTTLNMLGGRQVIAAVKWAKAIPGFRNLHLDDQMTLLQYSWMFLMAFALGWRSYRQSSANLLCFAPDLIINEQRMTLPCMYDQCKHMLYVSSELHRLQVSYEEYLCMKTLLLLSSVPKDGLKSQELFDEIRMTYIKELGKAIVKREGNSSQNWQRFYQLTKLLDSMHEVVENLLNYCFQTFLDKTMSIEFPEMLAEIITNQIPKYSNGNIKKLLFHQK

[13] = target: Glucocorticoid receptor (Homo sapiens) (UniProt P04150); assay: GR-EFC Redistribution (AID 451; calls by dose curve; also: potency is read from the fitted curve at half-maximal effect); conditions: CHO-K1 GR-EFC translocation, beta-gal luminescence, 2 h
Method in brief: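 CHO-K1 cells expressing nuclear EA and GR-ED fragments of b-gal; compounds titrated up to 46 uM final, 2 h at 37 C. GR nuclear translocation read as complemented b-gal luminescence after 1 h RT detection.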

[14] = target: Cytochrome P450 3A4 (Homo sapiens) (UniProt P08684); assay: qHTS Assay for Activators of Cytochrome P450 3A4 (AID 885; active = well fitted curve in the direction sought with a large enough effect; an effect the other way counts as inactive or inconclusive; also: nearly all actives have a fitted effect of over 65% in size)
Sequence of Cytochrome P450 3A4 (Homo sapiens) (P08684 whole entry, looked up): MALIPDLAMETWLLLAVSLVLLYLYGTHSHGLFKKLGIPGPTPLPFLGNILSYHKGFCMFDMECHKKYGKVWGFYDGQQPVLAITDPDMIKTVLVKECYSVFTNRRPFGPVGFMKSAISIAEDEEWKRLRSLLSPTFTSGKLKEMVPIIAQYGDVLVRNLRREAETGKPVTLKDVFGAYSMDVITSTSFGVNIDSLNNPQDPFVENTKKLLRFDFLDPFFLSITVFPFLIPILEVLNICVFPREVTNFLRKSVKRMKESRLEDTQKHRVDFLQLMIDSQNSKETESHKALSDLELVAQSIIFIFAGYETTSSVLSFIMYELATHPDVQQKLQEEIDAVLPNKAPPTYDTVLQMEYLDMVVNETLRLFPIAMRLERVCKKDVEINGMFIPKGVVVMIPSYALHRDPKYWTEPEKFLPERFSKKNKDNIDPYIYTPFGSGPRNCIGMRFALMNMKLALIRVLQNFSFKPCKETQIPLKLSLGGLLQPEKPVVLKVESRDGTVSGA
Method in brief: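 Quantitative HTS format: compounds preincubated with 20nM human CYP3A4 and Luciferin-PPXE substrate at KM, reaction started by NADPH regeneration, stopped after 60 min, luciferase luminescence read 20 min later.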

[15] = target: Cytochrome P450 3A4 (Homo sapiens) (UniProt P08684); assay: qHTS Assay for Inhibitors and Substrates of Cytochrome P450 3A4 (AID 884; active = well fitted curve in the direction sought with a large enough effect; an effect the other way counts as inactive or inconclusive; also: potency is read from the fitted curve at half-maximal effect; nearly all actives have a fitted effect of over 50% in size)
Method in brief: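 20 nM human CYP3A4 with 25 uM Luciferin-PPXE (at KM) in 200 mM KPO4, preincubated 10 min with compound; NADPH regeneration started a 60 min RT reaction. Luciferin detected by luminescence, normalized to 57 uM ketoconazole as full inhibition.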

[16] = measured here: cell count channel max response
[17] = measured here: lipid channel max response

NCC[C@H](O)C(=O)N[C@H]1C[C@@H](N)[C@@H](O[C@H]2O[C@@H](CN)[C@@H](O)[C@@H](O)[C@@H]2N)[C@@H](O[C@H]2O[C@@H](CO)[C@@H](O)[C@@H]2O)[C@@H]1O
-13.9%: max response [7, 17]
-10.6%: max response [7, 16]
inactive: outcome [1] | Potency [2] | activity change, negative = inhibition [3] -14.8% | outcome [4] | outcome [5] | Potency [6] | activity change, negative = inhibition [7] -3.44% | Potency [8] | Potency [9] | Potency [10] | activity, negative = inhibition ([11]; parasite line A) 12.6% | activity, negative = inhibition ([11]; parasite line B) 8.36% | Potency (AS120) | Potency (ATS189) | Potency (DFO2036)

C/C=C1\C[C@H](C)[C@@](O)(CO)C(=O)OCC2=CCN3CC[C@@H](OC1=O)[C@@H]23
inactive: outcome [1] | Potency [2] | activity change, negative = inhibition [3] -20.5% | outcome [4] | Potency [12] > 20.6 µM | Potency [13] > 20.6 µM | outcome [5] | Potency [6] | activity change, negative = inhibition [7] 0.17%
4.82%: max response [7, 16]
5.25%: max response [7, 17]

C/C=C1\C[N@@+]2(C)CC[C@@]34C(=C(C=O)[C@H]1C[C@H]32)Nc1ccccc14
-3.08%: max response [7, 16]
inactive: outcome [1] | Potency [2] | activity change, negative = inhibition [3] -3.46% | outcome [4] | Potency [12] > 20.6 µM | Potency [13] > 20.6 µM | outcome [5] | Potency [14] | activity change, negative = inhibition [7] -2.98% | Potency [9]
-5.51%: max response [7, 17]

C=C1C/C(=C\C)C(=O)O[C@@H]2CCN3CC=C(COC(=O)[C@@]1(C)O)[C@H]23
10.5%: max response [7, 17]
8.7%: max response [7, 16]
inactive: outcome [1] | Potency [2] | activity change, negative = inhibition [3] -7.46% | outcome [4] | Potency [12] > 20.6 µM | Potency [13] > 20.6 µM | outcome [5] | Potency [6] | Potency [14] | activity change, negative = inhibition [7] 1.53% | Potency [9]

CC(C)C[C@H]1C(=O)N2CCC[C@@H]2[C@@]2(O)O[C@](NC(=O)[C@@H]3C=C4c5cccc6[nH]cc(c56)C[C@@H]4N(C)C3)(C(C)C)C(=O)N12
inactive: outcome [1] | activity change, negative = inhibition [3] -19.6% | outcome [4] | Potency [12] > 20.6 µM | Potency [13] > 20.6 µM | outcome [5] | Potency [6] | Potency [14] | activity change, negative = inhibition [7] 1.16%
-5.41%: max response [7, 16]
-4.79%: max response [7, 17]
active: Potency [2] 12.6 µM | Potency [15] 2 µM | Potency [9] 14.1 µM

CN1[C@@H]2CCC[C@H]1CC(=O)C2
inactive: outcome [1] | Potency [2] | outcome [4] | Potency [12] > 20.6 µM | Potency [13] > 20.6 µM | outcome [5] | Potency [6] | activity change, negative = inhibition [7] -2.47% | Potency [9]
-0.588%: max response [7, 16]
-3.94%: max response [7, 17]

Clc1ccc(CO[C@@H](Cn2ccnc2)c2ccc(Cl)cc2Cl)cc1
-18.5%: max response [7, 16]
-19.5%: max response [7, 17]
inactive: outcome [1] | outcome [4] | Potency [12] > 20.6 µM | outcome [5] | Potency [14] | activity change, negative = inhibition [7] -6.08%

CN[C@@H](C)[C@H]1CC[C@@H](N)[C@@H](O[C@@H]2[C@@H](O)[C@@H](O[C@H]3OC[C@@](C)(O)[C@@H](NC)[C@@H]3O)[C@H](N)C[C@@H]2N)O1 (tested in a mixture with another compound)
inactive: outcome [1] | outcome [4] | outcome [5] | Potency [6] | activity change, negative = inhibition [7] -2.96% | Potency [8] | Potency [10] | activity, negative = inhibition ([11]; parasite line A) 3.71% | Potency (AS120) | Potency (ATS189) | Potency (DFO2036)
-4.43%: max response [7, 16]
-11.6%: max response [7, 17]

C[C@H]1CC[C@@H]2[C@@H](C)C(=O)O[C@H]3O[C@@]4(C)CC[C@H]1[C@@]32OO4
inactive: outcome [1] | activity change, negative = inhibition [3] -0.23% | outcome [4] | Potency [12] > 20.6 µM | Potency [13] > 20.6 µM | outcome [5] | activity change, negative = inhibition [7] -3.8%
-15%: max response [7, 17]
-10.2%: max response [7, 16]

COP(=O)(OC)[C@@H](O)C(Cl)(Cl)Cl
inactive: outcome [1] | activity change, negative = inhibition [3] -11.8% | outcome [4] | Potency [12] > 20.6 µM | Potency [13] > 20.6 µM | outcome [5] | Potency [6] | activity change, negative = inhibition [7] -2.04% | Potency [9]
2.5%: max response [7, 17]
5.96%: max response [7, 16]

Oc1ccc2c3c1O[C@H]1[C@@H](O)CC[C@]4(O)[C@H](C2)N(CC2CCC2)CC[C@@]314
inactive: outcome [1] | activity change, negative = inhibition [3] -1.63% | outcome [4] | Potency [12] > 20.6 µM | Potency [13] > 20.6 µM | outcome [5] | Potency [6] | activity change, negative = inhibition [7] -2.99% | Potency [9]
0.408%: max response [7, 17]
3.75%: max response [7, 16]

CO[C@H]1C=C2CCN(C)[C@@H]2[C@@H]2c3cc4c(cc3C(=O)O[C@H]21)OCO4
inactive: outcome [1] | outcome [4] | Potency [12] > 20.6 µM | Potency [13] > 20.6 µM | outcome [5] | Potency [6] | activity change, negative = inhibition [7] 0.781% | Potency [9]
-13.3%: max response [7, 16]
-11.4%: max response [7, 17]

C[C@@]12CC[C@H](O)C[C@@H]1CC[C@H]1[C@H]2CC[C@@]2(C)[C@@H](C3=CC(=O)OC3)CC[C@]12O
-2.15%: max response [7, 16]
-7.35%: max response [7, 17]
inactive: Potency [2] | outcome [4] | Potency [12] > 20.6 µM | Potency [13] > 20.6 µM | Potency [14] | activity change, negative = inhibition [7] -3.39% | Potency [9]
active: activity change, negative = inhibition [3] -74.9% | Potency [15] 3.16 µM

CCC[C@@](C)(COC(N)=O)COC(=O)NC(C)C
7.74%: max response [7, 17]
inactive: outcome [1] | Potency [2] | outcome [4] | outcome [5] | activity change, negative = inhibition [7] -3.74% | Potency [9]
10.2%: max response [7, 16]
